The values below come from PubChem BioAssay (NCATS).

Test [1] deals with alpha-glucosidase (Oryza sativa, rice) (UniProt Q653V4). The experiment in a line: Counterscreen for Glucocerebrosidase Inhibitors: qHTS Assay for Rice alpha-Glucosidase at pH 5.0 (AID 997).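 Note: 0% = full activity with enzyme and -100% = basal without enzyme.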 The essentials: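 Rice alpha-glucosidase (4 nM final) with 400 uM 4-methylumbelliferyl-alpha-D-glucopyranoside in citrate buffer pH 5.0, 20 min at room temperature, stopped at pH 10; fluorescence 365/440 nm, compounds 0.7 nM–77 uM, AC50 from Hill fits.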

The nature of test [2]: Validation of Assay for Modulators of Lamin A Splicing (AID 1459; active = well fitted curve in the direction sought with a large enough effect in the signal ratio; the % refers to the signal ratio;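 note: cells exposed to compound for two days before reading; 0% is about no effect; ratio rise marks activators and ratio drop marks inhibitors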). The essentials: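 HeLa S3 lamin A-EGFP/DsRed2 stable clone, 600 cells/well, Opti-MEM 2% FBS; compounds by pin tool; 48 hrs, 37 °C/5% CO2; Acumen 488 nm scan, objects 10-100 um; GFP/RFP intensity ratio.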
Test [3] can be described thus: qHTS Assay for Lipid Storage Modulators (AID 1519; calls by dose curve; for activity change, negative = inhibition: % is set by controls: 0 for no effect and ±100 for the full control effect). As to conditions: Drosophila S3 cells, BODIPY lipid droplet/cell ratio, laser cytometry, cells loaded with oleic acid. In short, it runs like this:
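Cells seeded at 5,000 per well were treated with compounds over a concentration series and loaded with oleic acid (400 uM, as added). Lipid droplet fluorescence (488 nm excitation, 500-530 nm channel) was read by laser-scanning cytometry and normalized to 20 uM Triacsin C.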
(In qHTS, concentration-response curves come from the screen itself.)

In test [4] the target is DNA repair nuclease/redox regulator APEX1 (Homo sapiens) (UniProt P27695). Description: qHTS Validation Assay for Inhibitors of the Human Apurinic/apyrimidinic Endonuclease 1 (APE1) (AID 1705;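 note: TAMRA fluorescence gain over two minutes as APE1 cuts a quenched THF abasic duplex; % is set by controls: 0 for no effect and ±100 for the full control effect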). The essentials:
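qHTS, 1536-well. APE1 + cpd 15 min RT → 50 nM TAMRA/BHQ-2 THF-abasic dsDNA substrate → kinetic fluorescence, 3 reads/60 s; delta(read3−read1) = reaction progress. No-enzyme buffer = negative control.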

Test [5] is described as follows: Counterscreen for APE1 Inhibitors: Fluorescent Dye Displacement Validation Assay (AID 1707).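 Note: plate controls were ThO with dsDNA and no compound for no effect and ThO without dsDNA for full effect.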 The essentials:
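ThO 250 nM + dsDNA 50 nM (THF abasic site, 5'-TAMRA), Tris-HCl pH7.5/50mM NaCl/2 mM MgCl2/0.01% Tween-20; compounds pin-transferred; ex 480/em 540 nm endpoint. Neutral = no compound; no-DNA ThO wells = negative control.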

The target of test [6] is Endonuclease 4 (Escherichia coli (strain K12)) (UniProt P0A6C1). The experiment in a line: Counterscreen for APE1 Inhibitors: qHTS Validation Assay for Inhibitors of Endonuclease IV (AID 1708). Note: % is set by controls: 0 for no effect and ±100 for the full control effect. The essentials: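 Cleavage of a quenched abasic-site DNA duplex (50 nM, 5'-TAMRA, 3'-BHQ-2) by 2 nM enzyme is followed as fluorescence increase. Compounds are preincubated with enzyme 15 min at room temperature before substrate addition.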

Test [7] can be described thus: qHTS for differential inhibitors of proliferation of Plasmodium falciparum line 3D7 (AID 1876). Note: potency is the fitted concentration of half-maximal effect.
A short description of test [8]: qHTS for differential inhibitors of proliferation of Plasmodium falciparum line Dd2 (AID 1882).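 For activity change, negative = inhibition: compound exposure of 72 h on infected erythrocytes; plate controls were DMSO vehicle for no effect and 0.29 µM artemisinin for full effect.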 Note: nearly all actives have a fitted effect of over 65% in size. Note: potency is the fitted concentration of half-maximal effect. As to conditions: Potency: Plasmodium falciparum Dd2 proliferation inhibition. In short, it runs like this: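 SYBR Green I DNA fluorescence read-out, ex 485/em 535 nm. Signals were normalized to 0.29 uM artemisinin and DMSO wells, then corrected using vehicle-only plates flanking each stack. Parasite growth ran 72 h in erythrocytes before lysis.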

Test [9] can be described thus: qHTS for differential inhibitors of proliferation of Plasmodium falciparum line W2 (AID 1883).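 For activity change, negative = inhibition: 0% = vehicle wells and -100% = control inhibitor wells.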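 Note: parasites grown with compound for 72 h before lysis and staining.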 Note: potency is the fitted concentration of half-maximal effect. As to conditions: Potency: Plasmodium falciparum W2 proliferation inhibition.
Test [10] in a line: qHTS for differential inhibitors of proliferation of Plasmodium falciparum line HB3 (AID 1886).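 For activity change, negative = inhibition: plate controls were vehicle for no effect and reference inhibitor for full effect.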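 Note: parasites grown with compound for 72 h before SYBR Green readout.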 Note: potency is the fitted concentration of half-maximal effect. As to conditions: Potency: Plasmodium falciparum HB3 proliferation inhibition.
In test [11] the target is Ferritin light chain (Equus caballus) (UniProt P02791). Description: qHTS Validation Assay for Identification of Novel General Anesthetics (AID 2323). Note: % is set by controls: 0 for no effect and ±100 for the full control effect. In short, it runs like this:
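Fluorescence at 535 nm (excitation 380 nm) reported loss of 1-AMA binding to horse-spleen apoferritin (10 uM) in PBS with 50% saturated 1-aminoanthracene, after 10 min room-temperature incubation with compound; values from Hill fits of normalized response.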

Test [12] has as its target ATP-dependent DNA helicase Q1 (Homo sapiens) (UniProt P46063). Description: qHTS Validation Assay for Inhibitors of RecQ-Like Dna Helicase 1 (RECQ1) (AID 2353).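 Note: plate controls were DMSO vehicle for no effect and enzyme-free control for full effect.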 In short, it runs like this:
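50 nM RECQ1T1 preincubated 15 min with compound in Tris pH 8.0 buffer with MgCl2, DTT, Tween-20 and 2.5 ug/ml poly(dI-dC); started with 200 nM TAMRA/BHQ-2 forked duplex and 2 mM ATP. Unwinding read as fluorescence (525/598 nm), two reads 2 h apart.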

A short description of test [13]: qHTS for differential inhibitors of proliferation of Plasmodium falciparum line 7G8 (AID 1815).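 For activity change, negative = inhibition: plate controls were vehicle wells for no effect and reference inhibitor wells for full effect.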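 Note: parasite growth measured after three days of incubation.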 Note: potency is the fitted concentration of half-maximal effect.
The nature of test [14]: qHTS for differential inhibitors of proliferation of Plasmodium falciparum line GB4 (AID 1816).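 For activity change, negative = inhibition: 0% = vehicle DMSO and -100% = reference inhibitor.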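 Note: parasite growth measured after 72 h incubation.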 Note: potency is the fitted concentration of half-maximal effect. As to conditions: Potency: Plasmodium falciparum GB4 proliferation inhibition.
A short description of test [15]: qHTS for differential inhibitors of proliferation of Plasmodium falciparum line D10 (AID 1877).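 For activity change, negative = inhibition: plate controls were vehicle wells for no effect and reference inhibitor wells for full effect.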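 Note: parasites grown with compound for 72 h before DNA staining.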 Note: potency is the fitted concentration of half-maximal effect.
The nature of test [16]: qHTS Assay for Modulators of Human Peripheral Myelin Protein 22 (PMP22) Expression/Activity (AID 1967; active = well fitted curve in the direction sought with a large enough effect in the signal ratio; the % refers to the signal ratio;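 note: 0% = untreated cells and 100% end not stated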). In short, it runs like this: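 Luminescence ratio of Pmp22 promoter-driven green luciferase to EF-alpha-driven red luciferase, in engineered mouse MSC80 Schwann cells, served as read-out. Compounds were incubated 24h; untreated cells defined 0% Activity; curves were classified by r2, magnitude and activity.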

In test [17] the target is RecQ-like DNA helicase BLM (Homo sapiens) (UniProt P54132). The experiment in a line: qHTS Validation Assay for Inhibitors of Bloom's syndrome helicase (BLM) (AID 2364).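 Note: plate controls were DMSO vehicle for no effect and enzyme-free control for full effect.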 The essentials:
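50 nM BLM preincubated 15 min at room temperature with compound in pH 8.0 Tris buffer containing 2.5 ug/ml poly(dI-dC); started with 200 nM TAMRA/BHQ-2 forked duplex and 2 mM ATP (final). Unwinding read as TAMRA fluorescence increase, two reads 2 h apart.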

The mark [18] stands for this setting: measured here: cell count channel max response.
Where [19] appears, read: measured here: lipid channel max response.

SMILES strings stand for the structures. Where “and” joins values, the source holds several entries; their conditions need not be identical. Equal entries are not always repeated. Inconclusive results are not listed. Calls of active or inactive are those of the source. Unless noted, calls come from the whole dose curve; as a rule, active = well fitted curve in the direction sought with a large enough effect; inconclusive = small, poorly fitted or top-dose-only effect, or another doubt; inactive = no such curve, though single readings can be large; an effect the other way counts as inactive or inconclusive.

Chain of ATP-dependent DNA helicase Q1 (Homo sapiens) (P46063 whole entry, looked up): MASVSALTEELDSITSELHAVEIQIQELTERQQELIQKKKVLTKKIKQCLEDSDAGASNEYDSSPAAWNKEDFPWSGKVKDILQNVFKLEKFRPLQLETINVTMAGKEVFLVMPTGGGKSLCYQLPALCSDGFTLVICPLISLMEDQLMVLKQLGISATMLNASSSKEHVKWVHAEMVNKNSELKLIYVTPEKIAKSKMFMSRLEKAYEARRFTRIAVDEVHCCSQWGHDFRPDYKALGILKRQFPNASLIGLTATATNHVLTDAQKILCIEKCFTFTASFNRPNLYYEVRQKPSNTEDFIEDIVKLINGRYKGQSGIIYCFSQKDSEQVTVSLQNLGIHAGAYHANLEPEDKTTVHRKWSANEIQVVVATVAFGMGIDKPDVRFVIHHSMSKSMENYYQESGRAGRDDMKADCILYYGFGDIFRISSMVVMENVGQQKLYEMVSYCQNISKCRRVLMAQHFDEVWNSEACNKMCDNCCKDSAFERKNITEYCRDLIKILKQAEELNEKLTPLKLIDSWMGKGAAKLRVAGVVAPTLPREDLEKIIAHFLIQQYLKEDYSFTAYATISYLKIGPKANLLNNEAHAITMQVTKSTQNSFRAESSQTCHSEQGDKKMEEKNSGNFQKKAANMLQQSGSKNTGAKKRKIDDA
Chain of DNA repair nuclease/redox regulator APEX1 (Homo sapiens) (P27695 whole entry, looked up): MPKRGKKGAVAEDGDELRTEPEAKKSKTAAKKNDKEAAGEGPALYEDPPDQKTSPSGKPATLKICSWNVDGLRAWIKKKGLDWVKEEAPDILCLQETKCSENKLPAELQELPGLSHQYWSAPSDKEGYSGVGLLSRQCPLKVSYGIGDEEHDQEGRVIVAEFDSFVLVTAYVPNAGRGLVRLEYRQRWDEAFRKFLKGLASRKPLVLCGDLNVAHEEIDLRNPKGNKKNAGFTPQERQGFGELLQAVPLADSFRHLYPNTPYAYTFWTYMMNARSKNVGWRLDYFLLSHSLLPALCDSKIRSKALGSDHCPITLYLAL
Chain of Ferritin light chain (Equus caballus) (P02791 2-175 limits assumed): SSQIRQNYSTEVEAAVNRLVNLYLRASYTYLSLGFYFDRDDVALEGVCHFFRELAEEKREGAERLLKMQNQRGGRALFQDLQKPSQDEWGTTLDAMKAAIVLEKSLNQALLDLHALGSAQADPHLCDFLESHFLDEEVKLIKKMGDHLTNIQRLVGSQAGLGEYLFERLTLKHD
Chain of RecQ-like DNA helicase BLM (Homo sapiens) (P54132 whole entry, looked up): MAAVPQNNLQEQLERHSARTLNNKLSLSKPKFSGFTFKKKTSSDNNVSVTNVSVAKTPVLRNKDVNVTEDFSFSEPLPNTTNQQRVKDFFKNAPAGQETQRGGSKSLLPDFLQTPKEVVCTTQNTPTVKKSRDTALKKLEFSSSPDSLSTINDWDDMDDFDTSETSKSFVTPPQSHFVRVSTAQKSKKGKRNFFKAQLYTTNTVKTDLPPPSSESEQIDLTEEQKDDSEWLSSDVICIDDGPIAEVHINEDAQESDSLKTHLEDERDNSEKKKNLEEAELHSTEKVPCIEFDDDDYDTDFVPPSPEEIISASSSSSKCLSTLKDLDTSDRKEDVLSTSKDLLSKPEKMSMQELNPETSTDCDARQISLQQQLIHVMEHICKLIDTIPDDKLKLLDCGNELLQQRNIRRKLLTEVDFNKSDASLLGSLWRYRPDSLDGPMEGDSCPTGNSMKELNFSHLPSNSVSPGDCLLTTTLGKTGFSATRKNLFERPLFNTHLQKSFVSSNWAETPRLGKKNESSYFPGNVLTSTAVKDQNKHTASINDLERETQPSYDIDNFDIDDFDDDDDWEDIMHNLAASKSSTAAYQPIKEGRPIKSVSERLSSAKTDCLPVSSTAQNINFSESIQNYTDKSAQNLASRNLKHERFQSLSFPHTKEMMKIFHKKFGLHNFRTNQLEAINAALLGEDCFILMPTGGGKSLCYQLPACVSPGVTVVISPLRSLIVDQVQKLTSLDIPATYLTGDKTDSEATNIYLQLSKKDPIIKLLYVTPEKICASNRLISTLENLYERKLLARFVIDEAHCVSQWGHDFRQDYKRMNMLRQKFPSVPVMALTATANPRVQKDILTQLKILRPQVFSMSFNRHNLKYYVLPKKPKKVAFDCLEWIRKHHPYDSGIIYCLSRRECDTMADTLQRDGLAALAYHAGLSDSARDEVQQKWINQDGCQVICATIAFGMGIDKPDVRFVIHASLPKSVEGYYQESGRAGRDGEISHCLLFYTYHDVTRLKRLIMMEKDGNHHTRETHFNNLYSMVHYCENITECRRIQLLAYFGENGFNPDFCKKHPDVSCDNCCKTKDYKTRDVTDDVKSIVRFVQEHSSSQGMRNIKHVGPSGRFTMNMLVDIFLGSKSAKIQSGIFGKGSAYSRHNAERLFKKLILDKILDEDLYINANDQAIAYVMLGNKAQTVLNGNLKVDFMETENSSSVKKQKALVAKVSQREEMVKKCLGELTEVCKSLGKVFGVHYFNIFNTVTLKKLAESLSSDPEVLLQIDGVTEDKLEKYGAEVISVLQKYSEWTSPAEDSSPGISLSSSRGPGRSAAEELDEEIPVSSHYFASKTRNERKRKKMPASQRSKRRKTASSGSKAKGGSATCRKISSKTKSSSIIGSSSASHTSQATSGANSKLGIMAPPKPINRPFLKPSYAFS

Take `NC(N)=NC(N)=Nc1cccc(Cl)c1`: the call in test [1] and in test [2] was inactive. Moreover, the activity change, negative = inhibition in test [3] (at 57.5 µM (top of the series)) is 3.33% (inactive) and -0.622% (inactive). In addition, the max response in test [3] (setting [18]) was 13.6% and -27.3%; in test [3] (setting [19]), 18.7% and -27.9%. Besides, the Potency result in test [4], in test [5], in test [6], in [8], in test [11] and in test [12] was “inactive” each time. Also, the results for the Potency in test [7], in [9] and in test [10] were 11.2 µM (active), 5.01 µM (active) and 8.91 µM (active), respectively.
On to `NCCS(=O)O`, for which the compound was called inactive in test [1], in [2] and in test [16]. In test [3] (at 57.5 µM (top of the series)), the activity change, negative = inhibition is -6.29% (inactive) and 1.76% (inactive). The max response in [3] (setting [18]) is -10.2% and 4.71%; in test [3] (setting [19]), -16.1% and 6.07%. For the same compound, the Potency result in [4], in [5], in [6], in test [13], in [14] and in test [7] was “inactive” in each case. For the same compound, the Potency entry in [15], in [8], in test [9], in test [10] and in test [12] was “inactive” throughout.
With `CN[C@H](CC(=O)O)C(=O)O`, the compound was called inactive in [1], in test [2] and in [16]. For the same compound, the activity change, negative = inhibition in test [3] (at 57.5 µM (top of the series)) was 3.39% (inactive). Further, the max response in test [3] (setting [18]) worked out at 12.1%; in test [3] (setting [19]), 14.4%. Also, the Potency result in test [4], in test [5], in test [6], in test [13], in test [14] and in [7] was “inactive” in each case. The Potency entry in test [15], in test [8], in [9], in test [10], in [11] and in test [12] was “inactive” in each case. In test [17], the Potency entry is “inactive”.
For the compound `Cn1c(=O)c2[nH]c(C3CCCC3)nc2n(C)c1=O`, the result in test [1] and in test [2] was inactive. Besides, the activity change, negative = inhibition in test [3] (at 57.5 µM (top of the series)) is 11.7% (inactive) and -0.538% (inactive). For the same compound, the max response in [3] (setting [18]) is 10.8% and -10.7%; in test [3] (setting [19]), 26.8% and -11.4%. Besides, the Potency result in test [4], in test [5], in test [6], in test [13], in [7] and in test [15] was “inactive” each time. Also, the Potency entry in test [8], in test [11], in [12] and in [17] was “inactive” each time.
Consider `COc1ccc(C(=O)NCc2cccnc2)cc1C(=O)NCc1cccnc1`, for which the result in test [1], in test [2] and in test [16] was inactive. Besides, the activity change, negative = inhibition is 1.2% (inactive) in [3] (at 25.7 µM (top of the series)) and 1.17% (inactive) in [3] (at 57.5 µM (top of the series)). In addition, the max response in test [3] (setting [18]) is -2.62% and -3.84%; in [3] (setting [19]), -2.28% and -1.65%. The Potency result in test [4], in test [5], in test [6], in [14], in [7] and in test [15] was “inactive” in each case. The Potency result in test [8], in [10], in [11] and in test [12] was “inactive” each time.
As for `CCCCCC(O)CCCC(=O)O` (stereo unspecified), the compound was called inactive in test [2] and in [16]. In [3] (at 57.5 µM (top of the series)), the activity change, negative = inhibition was 0.833% (inactive). In addition, the max response in test [3] (setting [18]) was -25.3%; in test [3] (setting [19]), -24.6%. In addition, the Potency result in [4], in test [5], in [6], in test [13], in test [14] and in test [7] was “inactive” throughout. Moreover, the Potency result in [15], in [8], in test [9], in test [10], in [11] and in test [12] was “inactive” each time. Also, in test [17], the Potency entry was “inactive”.
With `COc1ccccc1N1CCN(CCCCNC(=O)c2ccc3ccccc3c2)CC1`, the compound was called inactive in [1] and in [2]. The activity change, negative = inhibition in [3] (at 25.7 µM (top of the series)) was 0.195% (inactive). In addition, the max response was determined as 1.63% in [3] (setting [18]) and 1.88% in test [3] (setting [19]). Moreover, the Potency entry in [4], in test [5], in [6] and in [12] was “inactive” in each case. The Potency is 7.08 µM (active) in [13]; 10 µM (active) in test [14]; 2 µM (active) in [7]; 10 µM (active) in test [15]; 10 µM (active) in test [8]; 2.51 µM (active) in test [9]. Moreover, the Potency in [10] was 5.01 µM (active).
